# Rows were chosen to be rich in hits. Some 11% of all compounds tested hit in one or more screens of this group.
# HttQ103 aggreg: reduces HttQ103-GFP aggregates in PC12 cells; PC12 HttQ103-GFP aggregates, Acumen cytometry, 40 h; Potency, µM (highest dose often 46.1 µM), inactives show top-dose activity change, negative = inhibition, hits mostly inhibitors; hit rate 1.1% among 220,000; further: potency means the concentration at half of the fitted maximal effect; on the % scale 0 is the no-effect control and ±100 the full control effect; nearly all actives have a fitted effect of over 60% in size
#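 Compounds (qHTS titration) were added to PC12 cells expressing an ecdysone-driven HTT exon 1 Q103–GFP fusion after induction with 100 nM tebufenozide. Aggregate formation was measured as GFP objects in cell lysates.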
# HTT ATP protect: cytoprotection in Huntington HTT-Q103 PC12 cell model; PC12 HTT-Q103 induced, cytoprotection, ATP luminescence, 40 h; Potency, µM (top dose mostly 56.4 µM), without a hit: cytoprotection (ATP increase), most hits filed as activators; hit rate 0.14% among 230,000; AID 1471; further: potency means the concentration at half of the fitted maximal effect; % of control where 0% means no effect; nearly all actives have a fitted effect of over 45% in size
#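 PC12 cells with ecdysone-inducible HTT exon 1 Q103-GFP, induced with 100 nM tebufenozide and co-treated with library compounds in a dose series (1536-well, 1500 cells/well). Cytoprotection read as ATP content by ATPlite luminescence.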
# PNC assembly inh: blocks assembly of the perinucleolar compartment; hit rate 3.1% among 140,000; AID 2417; PC3M PTB-GFP, PNC prevalence imaging, 16 h; active compounds read low; activity change (PNC), negative = inhibition, % at 10 µM;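 active means readout at or below -70, meaning at least 70% loss of cells showing the perinucleolar compartment, a nuclear body marking cancer cells; inconclusive means readout between -30 and a set limit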;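 further: plate controls were DMSO wells for no effect and camptothecin positive control wells for full effect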
#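 Compounds are pinned in duplicate onto adhered PC3M cells stably expressing GFP-tagged PTB and incubated 16 h at 37 C. Cells are then fixed, nuclei stained with Hoechst, and PNC-positive cells counted.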
# CBFb-RUNX1 inh: blocks binding between human CBF-beta and RUNX1; Q01196+Q13951; AlphaScreen CBFb-His/RUNX1-biotin binding, biochemical; Potency, µM (titrated, usually from 59.8 µM), inactives show top-dose activity, negative = inhibition, most hits filed as inhibitors; 230,000 tested, under 10 active; AID 1477; further: % of control where 0% means no effect
#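 Interaction loss through any mechanism counts as activity. Pre-formed complex of His-CBF-beta and biotin-RUNX1 (30 nM apiece) is incubated with compound 15 min, then with 50 ng nickel and 50 ng streptavidin beads for 90 min before AlphaScreen detection.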
# ALDH1A1 block: inhibitors of human aldehyde dehydrogenase 1A1 | P00352 | Purified ALDH1A1, NADH fluorescence, propionaldehyde substrate | Potency, µM (top dose mostly 75.3 µM), for the others: top-dose activity, negative = inhibition, actives largely listed as inhibitors | hit rate 7.3% among 220,000; active means well fitted inhibition curve with a large enough effect, not every such curve was filed as active; inconclusive means small, poorly fitted or top-dose-only effect, or another doubt; inactive means no such curve, though single readings can be large or run the other way;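 further: potency means the concentration at half of the fitted maximal effect; plate controls were no enzyme wells and a reference inhibitor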
# HPGD inh: inhibitors of human 15-hydroxyprostaglandin dehydrogenase (HPGD); P15428; purified HPGD, NADH fluorescence kinetic, PGE2 substrate; Potency, µM, for inactives: at the highest dose activity change, negative = inhibition, most hits filed as inhibitors; hit rate 4.3% among 150,000; active means well fitted inhibition curve with a large enough effect, not every such curve was filed as active; inconclusive means small, poorly fitted or top-dose-only effect, or another doubt; inactive means no such curve, though single readings can be large or run the other way; further: potency means the concentration at half of the fitted maximal effect; on the % scale 0 is the no-effect control and ±100 the full control effect
# Target sequence (P15428 whole entry, looked up): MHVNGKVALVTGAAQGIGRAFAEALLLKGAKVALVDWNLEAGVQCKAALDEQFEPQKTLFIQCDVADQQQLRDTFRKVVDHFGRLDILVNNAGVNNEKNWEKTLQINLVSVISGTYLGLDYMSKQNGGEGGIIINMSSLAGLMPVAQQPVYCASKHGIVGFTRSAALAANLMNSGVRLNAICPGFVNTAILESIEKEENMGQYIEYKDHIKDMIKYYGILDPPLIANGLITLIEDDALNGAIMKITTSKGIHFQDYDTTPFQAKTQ
#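 20 nM HPGD preincubated 15 min at room temperature with compound in 50 mM Tris-HCl pH 8, 0.01% Tween 20. Started with 1 mM NAD+ and 30 uM prostaglandin E2; NADH fluorescence (360/450 nm) read 5 times over 30-s intervals, last minus first.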
# * hit, by the source's call; ? = inconclusive; . = no result given; ! = repeats disagree; [ ] = dose if it differs, or a comment. Unless noted, the call rests on the fitted dose curve; in most records, active means well fitted curve in the direction sought with a large enough effect; inconclusive means small, poorly fitted or top-dose-only effect, or another doubt; inactive means no such curve, though single readings can be large; an effect the other way counts as inactive or inconclusive.
SMILES,HttQ103 aggreg,HTT ATP protect,PNC assembly inh,CBFb-RUNX1 inh,ALDH1A1 block,HPGD inh
Cc1cc(NC(=O)CCl)no1,8%[9.22 µM],22%[10 µM],.,11%,13µM*,.
O=C(CNC(=O)c1ccccc1)NCC(=O)OCC(=O)c1ccc([N+](=O)[O-])cc1,3%,6%[10 µM],-10,0%,0.89µM*,-6%
CC[C@H]1[C@@H]2C[C@@H]3[C@@H]4N(C)c5ccccc5[C@@]45C[C@@H]([C@H]2[C@@H]5O)N3[C@@H]1O,.,-7%,.,.,.,.
CCOC(=O)c1ccc(-n2c(N)c(C(=O)NCC3CCCO3)sc2=S)cc1 (configuration not stated),10%,-3%,?,-14%,4µM*,7.9µM*
C[C@H]1CCC[C@H](O)CCCCCc2cc(O)cc(O)c2C(=O)O1,-21%,-33%,4,12%,?,-3%
C=CCc1cc(OC)c2c(c1OC)OCO2,.,.,.,.,-4%,-11%
CCCCn1c(O)c(C(CC)=NCc2ccc3c(c2)OCO3)c(=O)[nH]c1=O,25µM*,-18%,-7,-1%,-4%,-4%
CCC(C(N)=O)N1CCCC1=O (configuration not stated),12%,20%,.,5%,.,.
Cc1ccc(OCC(=O)N2CCN(C)CC2)c(Br)c1,-37%,7%,-11,5%,6%,9%
O=c1c2ccccc2nc(CNCc2ccco2)n1-c1ccc(F)cc1,15%,.,-83*,-9%,0%,-5%
CCCCCC[C@H]1C(=O)O[C@@H](C)[C@H](NC(=O)c2cccc(NC=O)c2O)C(=O)O[C@@H](C)[C@@H]1OC(=O)CC(C)C,.,-4%,.,.,.,.
CCc1cccc(C)c1N(C(=O)CCl)C(C)COC (configuration not stated),.,.,.,.,6%,-7%
NC(N)=NN=C(/C=C/c1ccc([N+](=O)[O-])o1)/C=C/c1ccc([N+](=O)[O-])o1,10µM*,-99%,.,.,.,.
CN(CCc1ccc(Cl)c(Cl)c1)[C@H]1CCCC[C@H]1N1CCCC1,.,-6%,.,7%[21.7 µM],25µM*,-3%
COc1ccc(N/N=C/c2c(O)n(-c3ccc(C)c(C)c3)c(=O)[nH]c2=O)cc1,17%,8%[10 µM],51,-10%,1.6µM*,?
CC(=O)OCC1=C[C@H]2[C@@H]3C(C)(C)[C@]3(OC(=O)Cc3ccccc3)C[C@@H](C)[C@]2(O)[C@@H]2C=C(C)C(=O)[C@@]2(O)C1,.,.,.,11%,.,.
Cc1ccc2c(c1)=NC(=O)/C(=C/c1c(O)[nH]c(=O)[nH]c1=O)C=2,-4%[9.22 µM],-3%[10 µM],.,2%,.,.
O=C(C1CC(=O)N(C2CCCCCCC2)C1)N1CCC2(CC1)OCCO2 (configuration not stated),6%,-15%,?,7%,25µM*,-6%
O=C(CNC(=O)c1ccc(Br)cc1)NCC(=O)OCC(=O)c1ccc([N+](=O)[O-])cc1,3%,-8%[10 µM],9,4%,1µM*,-8%
COc1cc2c(cc1O)C(CCc1ccc(Cl)cc1)N(C)CC2 (configuration not stated),.,-60%,.,2%,-5%,-8%
COc1ccc(CCNCc2ccc(OC)c(OC)c2OC)cc1,-3%,-13%,-13,-3%,?,-5%
C=CC(=O)OCC(CO)(COC(=O)C=C)COC(=O)C=C,.,?,.,0%[21.7 µM],0.4µM*,-5%
CSc1ncc(/C=C2/C(=O)NC(=O)N(C3CCCCC3)C2=O)cn1,10%,2%,?,1%,4%,?
COc1cc2c(cc1OC)[C@@]13CCN4CC5=CCO[C@H](CC(=O)O)[C@@H]([C@H]1N2)[C@H]5C[C@H]43,.,0%[10 µM],.,.,17%[13.5 µM],-11%
Cc1nonc1-c1nc(-c2nonc2N)n[nH]1,-17%,-5%,-26,-2%,-1%,14µM*
C[C@@]12CC[C@H](O[C@@H]3O[C@H](CO)[C@@H](O)[C@H](O)[C@@H]3O)C[C@@H]1CC[C@H]1[C@H]2CC[C@@]2(C)[C@@H](C3=CCOC3=O)CC[C@]12O,.,9%[10 µM],.,.,-7%[13.5 µM],1%
C=CCN1C(=O)/C(=C/c2ccc3c(c2)CCCN3CCC)C(=O)NC1=S,-20%,5%[10 µM],12,-15%,1.3µM*,14µM*

# Screening results deposited in PubChem by National Center for Advancing Translational Sciences (NCATS).
